Test systems include HCT-15 colon; HT29 colon; SNB-75 CNS; SNB-19 CNS; U251 CNS; PC-3 prostate; SK-MEL-5 melanoma; UACC-62 melanoma; LOX IMVI melanoma; SK-MEL-28 melanoma.
Experiment in all cases: NCI-60 one-dose screen, 48 h (100 = growth as untreated, 0 = no growth, -100 = all killed)
Common to all, as to conditions: 10 µM unless noted

Our source for the growth values is PubChem BioAssay (NCI).

The panel holds about 83,000 compounds, 20% with a hit somewhere; the sample as a whole holds those more often.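 Treatment: one concentration, 48 hours, 96-well format. Scoring: percent growth, with anything below 10 considered active.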 Values without a mark were called inactive. The source made the active and inactive calls.

Regarding `COc1ccc(C(=O)Nc2ncc(Cc3ccc(Cl)cc3)s2)cc1`, the growth in the experiment on HCT-15 colon was 8.72% (active); in the experiment on HT29 colon, 6.03% (active); with SNB-75 CNS, 20%; in the experiment on SNB-19 CNS, 23.9%; in the experiment with U251 CNS, 25.2%; in the experiment on PC-3 prostate it was 22.7%. Moreover, the growth with SK-MEL-5 melanoma is -1.16% (active); with UACC-62 melanoma, 33.5%; with LOX IMVI melanoma it was 19.8%; in the experiment on SK-MEL-28 melanoma, 52.3%.
On to `COc1cc(-c2cc(-c3ccc(Nc4nc(Nc5ccc(Cl)cc5)nc(Nc5ccc(Cl)cc5)n4)cc3)no2)cc(OC)c1OC`, for which the growth in the experiment on HCT-15 colon was 81.2%; with HT29 colon, 78.8%; in the experiment on SNB-75 CNS it was 74.6%; in the experiment on SNB-19 CNS, 81.6%; with U251 CNS, 73.4%; with PC-3 prostate it was 60.1%. In addition, the growth is 61.2% in the experiment with SK-MEL-5 melanoma, 82.1% in the experiment with UACC-62 melanoma, 73.3% in the experiment with LOX IMVI melanoma and 88% with SK-MEL-28 melanoma.
With `CCOC(=O)c1c(C)nc2ccccc2c1/C=C/c1ccc(F)cc1`, the growth in the experiment with HCT-15 colon is 68.1%; with HT29 colon it was 75.5%; with SNB-75 CNS, 86.5%; in the experiment with SNB-19 CNS, 76.9%; in the experiment on U251 CNS, 75.5%; in the experiment with PC-3 prostate, 67.3%. The growth with SK-MEL-5 melanoma is 16.7%; in the experiment on UACC-62 melanoma, 49.7%; with LOX IMVI melanoma, 74.1%; with SK-MEL-28 melanoma, 101%.
With `c1csc(-c2cn3nc(-c4c[nH]c5ccccc45)sc3n2)c1`, the growth in the experiment with HCT-15 colon was 21.6%; with HT29 colon, 6.1% (active); in the experiment with SNB-75 CNS, -4.32% (active); with SNB-19 CNS, 28.7%; in the experiment with U251 CNS, 23.7%; with PC-3 prostate, 26.5%. Moreover, the growth was 19.5% with SK-MEL-5 melanoma, 32.5% in the experiment with UACC-62 melanoma, 28.8% with LOX IMVI melanoma and 48.5% in the experiment on SK-MEL-28 melanoma.
As to `CCN(CC)CCOc1ccc(C(=O)/C=C\c2ccc(Cl)cc2Cl)cc1`, the growth in the experiment on HCT-15 colon was 2.05% (active); in the experiment on HT29 colon it was -19.6% (active); with SNB-75 CNS it was 82.9%; in the experiment on SNB-19 CNS, 56.7%; with U251 CNS it was 24.9%; in the experiment with PC-3 prostate, 23.3%. Moreover, the growth in the experiment with SK-MEL-5 melanoma is 6.5% (active); in the experiment with UACC-62 melanoma, -34.5% (active); with LOX IMVI melanoma it was -77.3% (active); with SK-MEL-28 melanoma, 32.5%.
Consider `CC(=O)c1sc(-c2ccc(F)cc2)cc1O`, for which the growth in the experiment with HCT-15 colon was 97.7%; in the experiment with HT29 colon, 105%; with SNB-75 CNS it was 89%; in the experiment on SNB-19 CNS, 103%; in the experiment with U251 CNS, 100%; with PC-3 prostate it was 93.9%. The growth in the experiment on SK-MEL-5 melanoma is 100%; with UACC-62 melanoma, 100%; in the experiment with LOX IMVI melanoma it was 97.4%; in the experiment with SK-MEL-28 melanoma, 110%.
Consider `O=C1C(Cl)=C(Nc2ccccc2)C(=O)c2ccccc21`, for which the growth in the experiment with HCT-15 colon is -78.2% (active); with HT29 colon it was -75.1% (active); with SNB-75 CNS, 97.8%; in the experiment with SNB-19 CNS, 54.2%; in the experiment on U251 CNS, -41.8% (active); in the experiment with PC-3 prostate, 39.7%. Besides, the growth with SK-MEL-5 melanoma is -85.3% (active); with UACC-62 melanoma, -49.8% (active); with LOX IMVI melanoma, -85.5% (active); with SK-MEL-28 melanoma, -91.9% (active).
As for `Nc1ccc(-c2ccncc2)cc1NC(=O)N1CCCC1`, the growth with HCT-15 colon is 100%; with HT29 colon, 72.9%; in the experiment with SNB-75 CNS, 85%; with SNB-19 CNS, 106%; with U251 CNS it was 89.8%; with PC-3 prostate it was 91.2%. Besides, the growth in the experiment on SK-MEL-5 melanoma was 99.3%; with UACC-62 melanoma it was 91.7%; in the experiment on LOX IMVI melanoma, 112%; in the experiment on SK-MEL-28 melanoma, 96.1%.
Consider `COc1cc(C=Nc2oc(-c3ccccc3)c(-c3ccccc3)c2C#N)cc(CN2CCCC2)c1O`, for which the growth in the experiment with HCT-15 colon was 103%; in the experiment with HT29 colon, 107%; with SNB-75 CNS it was 66.8%; with SNB-19 CNS, 94.6%; with U251 CNS it was 93.2%; in the experiment with PC-3 prostate, 86.8%. Also, the growth in the experiment with SK-MEL-5 melanoma was 104%; with UACC-62 melanoma, 86.5%; with LOX IMVI melanoma, 96.5%; with SK-MEL-28 melanoma, 112%.
As for `O=S(=O)(NCCNc1nccc(-c2c(-c3ccc(F)c(O)c3)nc3sccn23)n1)c1ccc(Cl)cc1`, the growth is 27% with HCT-15 colon; 17.5% with HT29 colon; 50.2% with SNB-75 CNS; 46.1% in the experiment on SNB-19 CNS; 41.6% in the experiment on U251 CNS; 17% with PC-3 prostate. Further, the growth with SK-MEL-5 melanoma is -18.5% (active); in the experiment on UACC-62 melanoma, -1.12% (active); in the experiment on LOX IMVI melanoma it was 29.6%; in the experiment with SK-MEL-28 melanoma it was 47.6%.
In the case of `FC(F)(F)c1[nH]ncc1-c1nc2ccc3[nH]ncc3c2c2c1CCCC2`, the growth in the experiment on HCT-15 colon was 12.7%; with HT29 colon, 6.93% (active); in the experiment with SNB-75 CNS, 8.42% (active); in the experiment with SNB-19 CNS, 17.7%; in the experiment on U251 CNS, 5.69% (active); in the experiment on PC-3 prostate, 21%. The growth in the experiment with SK-MEL-5 melanoma is -73.7% (active); with UACC-62 melanoma, 9.03% (active); with LOX IMVI melanoma, -38.2% (active); in the experiment on SK-MEL-28 melanoma, 2.24% (active).
In the case of `COc1ccc(CNc2ccc3nc(NC(=O)CN4CCCCCC4)sc3c2)cc1`, the growth in the experiment on HCT-15 colon was 70.9%; in the experiment on HT29 colon it was 60.6%; with SNB-75 CNS it was 131%; in the experiment on SNB-19 CNS it was 96.1%; with U251 CNS, 85.4%; in the experiment on PC-3 prostate it was 65.8%. The growth with SK-MEL-5 melanoma was 67.8%; in the experiment with UACC-62 melanoma, 73.8%; with LOX IMVI melanoma, 78.5%; in the experiment on SK-MEL-28 melanoma, 101%.
Consider `COc1ccc2cc(C(=O)N3CCC([C@@H](C)C(=O)NCc4ccc5c(c4)OCO5)CC3)[nH]c2c1`, for which the growth with HCT-15 colon was 83% [50 µM]; with HT29 colon, 89.6% [50 µM]; in the experiment on SNB-75 CNS, -37.6% [50 µM] (active); in the experiment with SNB-19 CNS, 25.8% [50 µM]; with U251 CNS, 23.6% [50 µM]; in the experiment on PC-3 prostate, 56.5% [50 µM]. Further, the growth in the experiment with SK-MEL-5 melanoma was 63.6% [50 µM]; in the experiment on UACC-62 melanoma it was 43.7% [50 µM]; with LOX IMVI melanoma, 54.7% [50 µM]; in the experiment with SK-MEL-28 melanoma it was 77.8% [50 µM].
